C2C12 statin: protects C2C12 myotubes from simvastatin toxicity; 330,000 compounds, 0.78% hits; rescue of ATP level, % at 7.49 µM; ATP luminescence, 48 h; scaled: DMSO 0, geranylgeraniol control 100; AID 602340;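 active = mean ATP rescue above about 67%, or every replicate alone reaching that limit, limit read from the data, passing the limit was not always enough; inconclusive = no clear call, values can overlap the other calls; inactive = mean under the limit and some replicate under it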;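 note: myotubes were challenged with 10 µM simvastatin during compound exposure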
GAA850 FXN act: activators of GAA850 frataxin (FXN) promoter; 360,000 compounds, 0.56% hits; activation, % at 6 µM; HEK293 lucGAA850 FXN promoter luciferase reporter, 24 h; percent of 10 µM SAHA response; AID 540364;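 active = activation above the average of all compounds screened plus 3 SD, cutoff fixed separately per campaign, cut at about 7.5% in these data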;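 note: 0% = DMSO wells and 100% = 10 µM SAHA wells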
Wnt act: activators of Wnt/beta-catenin signaling; Wnt/beta-catenin reporter cell assay, activator, plate reader; activation, % at 9.35 µM; 300,000 compounds, 1.2% hits; AID 743398; in the data active = activation above about 30%, passing the limit was not always enough; inconclusive = no clear call, values can overlap the other calls;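 note: 0% = neutral control wells and 100% = positive control wells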
esBAF inh: inhibitors of esBAF chromatin remodeling in mouse ES cells; reporter increase, % at 12.5 µM; 350,000 compounds, 2% hits; Bmi1-luciferase knock-in reporter, 24 h; 100% = twice the neutral-well signal; in the data active = activation above about 40%; inconclusive = no clear call, values can overlap the other calls;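 note: 0% = median of the plate's neutral control wells and 100% = double that signal; a rise in the Bmi1 reporter signal indicates esBAF inhibition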
MITF act: MITF TRPM1 promoter activation in melanoma cells; SK-MEL-5 TRPM1-promoter luciferase, 24 h; % of positive control, neutral wells = 0; activation, % at 12.5 µM; 300,000 compounds, 0.75% hits;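 active = mean activation of at least 80% with every replicate also reaching 80%; inconclusive = mean reaches 80% but some replicate falls short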;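 note: 0% = neutral control wells and 100% = parthenolide positive control wells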
* marks the source's active call; other numbers are inactive results. A selection: hits, their analogues and other compounds. The true share with any hit is near 3.3%.

For CCOc1ccc(C(=O)NC(Cc2ccccc2)C(=O)OC)cc1 (stereo not given) the results were C2C12 statin 4, GAA850 FXN act 4, esBAF inh 74* and MITF act 50.
Cc1ccc2c(COC(=O)c3n[nH]c4ccccc34)cc(=O)oc2c1 was read as C2C12 statin 10, GAA850 FXN act 5 and esBAF inh 69*.
For CO[C@H](CN(C)C(=O)c1ccccc1F)[C@H](C)CN([C@H](C)CO)S(=O)(=O)c1ccccc1 the results were C2C12 statin 8 and esBAF inh -3.
Screening c1ccc(OCCOc2ncnc3ccccc23)cc1 returned C2C12 statin -2, GAA850 FXN act 4, esBAF inh 51* and MITF act inconclusive.
CC(=O)Nc1cccc(OCCCNC(=O)c2ccc(C(C)(C)C)cc2)c1 was read as C2C12 statin -11, GAA850 FXN act 3, Wnt act 31* and esBAF inh -2.
For O=c1c(-c2ccc(O)cc2)coc2cc(O)cc(O)c12 the results were C2C12 statin 17, GAA850 FXN act 4, Wnt act 44*, esBAF inh 57* and MITF act 100*.
Screening Nc1nnc(SCC(=O)c2ccc3ccccc3c2)s1 returned esBAF inh 52*.
Cc1ccc(C(=O)NNC(=O)C2CCN(Cc3ccc(Cl)c(Cl)c3)CC2)cc1 was read as C2C12 statin 135*, GAA850 FXN act -1, esBAF inh 1 and MITF act -12.
For Cc1ccc(CC(=O)O/N=C(\N)c2ccccn2)cc1 the results were C2C12 statin 1, GAA850 FXN act 4, Wnt act 40*, esBAF inh 15 and MITF act 28.
`COc1cccc(N2CCN(c3cnc4ccccc4n3)CC2)c1` gave GAA850 FXN act 5, Wnt act 8 and MITF act 50.
O=C(Nc1ccc2c(c1)CCC2)c1cccs1 was read as GAA850 FXN act 6, Wnt act 55* and MITF act 66.
For CC(=O)Nc1cccc(NC(=O)c2ccc(Br)cc2)c1 the results were C2C12 statin -8, GAA850 FXN act 2, Wnt act 3, esBAF inh 42* and MITF act 20.
Screening C[C@H]1CN([C@@H](C)CO)C(=O)c2cc(NS(C)(=O)=O)ccc2O[C@@H]1CN(C)S(=O)(=O)c1ccccc1 returned esBAF inh -4.
CCn1c(NCc2cccs2)nc2ccccc21 was read as C2C12 statin 2, GAA850 FXN act -1, Wnt act -1, esBAF inh 7 and MITF act -1.
C[C@@H]1CCCCO[C@H](CN(C)Cc2ccc(C(F)(F)F)cc2)[C@H](C)CN([C@@H](C)CO)C(=O)c2cc(NC(=O)c3ccncc3)ccc2O1 was read as C2C12 statin 76* and esBAF inh 2.
For COc1cccc2cc(C(C)=O)oc12 the results were C2C12 statin 0, GAA850 FXN act 1, Wnt act 1, esBAF inh -2 and MITF act -2.
CCOc1ccc(Nc2oc(-c3ccc(Cl)cc3)nc2C#N)cc1 was read as C2C12 statin 2, GAA850 FXN act 3, Wnt act inconclusive and esBAF inh 67*.
Cc1ccc(S(=O)(=O)N(C)C[C@@H]2Oc3c(NC(=O)c4nc5ccccc5s4)cccc3C(=O)N([C@@H](C)CO)C[C@H]2C)cc1 was read as C2C12 statin -94 and esBAF inh 6.
C[C@@H]1CN([C@@H](C)CO)S(=O)(=O)c2ccc(C#CC3CC3)cc2O[C@H]1CN(C)Cc1cccc(F)c1 was read as C2C12 statin -38 and esBAF inh -3.
For O=C(Nc1nc2cc3c(cc2s1)OCCO3)C1CCCCC1 the results were C2C12 statin -52, GAA850 FXN act 1, Wnt act 54*, esBAF inh -15 and MITF act 91*.
Screening c1ccc2nc(SCc3cn4ccccc4n3)cnc2c1 returned GAA850 FXN act 5, Wnt act 38* and MITF act 57.
Screening O=C(Nc1nnc(-c2ccc3c(c2)OCCO3)o1)C1CCCCC1 returned GAA850 FXN act 2, Wnt act 33* and MITF act 58.
`O=C(CN1CCOCC1)N1CC[C@@H]2[C@@H](CO)Nc3ccc(-c4ccc(F)cc4)cc3[C@@H]21` gave C2C12 statin 18 and esBAF inh -3.
Screening CCOCC(=O)Nc1ccc(C(=O)Nc2ccccc2Cl)cc1 returned Wnt act 3.
For CC(C)CCN1CN(S(=O)(=O)c2cccs2)c2nc3ccccc3nc21 the results were C2C12 statin 1, GAA850 FXN act 2, esBAF inh 14 and MITF act 8.
For Cc1ccccc1-c1ccc2c(c1)O[C@H](CN(C)C(=O)c1ccccn1)[C@H](C)CN([C@@H](C)CO)S2(=O)=O the results were C2C12 statin -3 and esBAF inh 2.
`O=C(C[C@@H]1CC[C@H]2[C@@H](COC[C@H](O)CN2C(=O)Nc2cc(Cl)cc(Cl)c2)O1)NCC1CCCCC1` gave C2C12 statin -24 and esBAF inh -7.
C[C@H](NC(=O)N(C)C[C@@H]1OCc2ccccc2-c2c(n(C)c3ccccc23)C(=O)N([C@H](C)CO)C[C@@H]1C)c1ccccc1 was read as C2C12 statin 18 and esBAF inh 9.
`CC1CCN(C(=O)CN2C(=O)NC3(CCCCCC3)C2=O)CC1` gave C2C12 statin 6, GAA850 FXN act 1, Wnt act 5, esBAF inh 12 and MITF act 6.
`CCOC(=O)CSc1nc2cc(OCC)ccc2cc1C#N` gave C2C12 statin 1, GAA850 FXN act 7 and esBAF inh 62*.
For O=C(c1ccco1)N1CCN(Cc2c(Cl)cccc2Cl)CC1 the results were C2C12 statin -9, GAA850 FXN act 3, Wnt act 9, esBAF inh 59* and MITF act 74.
For Cc1ccccc1S(=O)(=O)NCC[C@@H]1CC[C@H](NS(=O)(=O)c2ccccc2C)[C@@H](CO)O1 the results were C2C12 statin -1 and esBAF inh -3.
Screening O=C(NC1CCCCC1)c1ccc([N+](=O)[O-])cc1 returned C2C12 statin -2, GAA850 FXN act 4, Wnt act -3, esBAF inh 74* and MITF act 18.
CCN1CCN(C(=O)c2ccc(CS(=O)(=O)Cc3ccccc3F)o2)CC1 was read as C2C12 statin 95*, GAA850 FXN act 1, Wnt act -1, esBAF inh 2 and MITF act -2.
`Cc1cc(C)c(C#N)c(SCC(=O)N2CCCCC2)n1` gave GAA850 FXN act 1, Wnt act -4 and MITF act 3.
